Laboratory results from PubChem BioAssay AID1159580 (chemical genetic matrix, 2015).
Hit rate of the full screen: of about 5,500 compounds, about 2,000 (36%) were called active. Not shown: some 18% with an inconclusive outcome. Cut-off read from the data, not from the text of the source: active = normalized growth mostly below about 0.91 (no sharp cut-off); inconclusive = no clear call, values can overlap the other calls; inactive = mostly above about 0.92. The list shows a part of the results.

Assay: chemical genetic growth profiling, strain panel (AID 1159580);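 note: tested at 20 µM; growth read once vehicle control cultures reached saturation at 30 °C; 1 = growth at the plate median or of vehicle wells; lower values mean less growth of the strain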
Conditions: growth OD

Measured: normalized growth

CCC1(c2ccccc2)C(=O)NCNC1=O
inactive: S. cerevisiae deletion strains, locus YJR075W, strain HOC1, hits give low values 1.01 | S. cerevisiae deletion strains, locus YKL009W, strain mrt4, hits give low values 0.998 | S. cerevisiae deletion strains, locus YKL068W, hits give low values 0.997 | S. cerevisiae deletion strains, locus YKL085W, strain MDH1 (second series), hits give low values 0.996 | S. cerevisiae deletion strains, locus YKL085W, strain MDH1, hits give low values 0.996 | S. cerevisiae deletion strains, locus YKL160W, strain elf1, hits give low values 1.02 | S. cerevisiae deletion strains, locus YKL190W, strain CNB1, hits give low values 1.01 | S. cerevisiae deletion strains, locus YKR001C, strain vps1, hits give low values 0.995 | S. cerevisiae deletion strains, locus YKR026C, strain gcn3, hits give low values 0.978 | S. cerevisiae deletion strains, locus YKR091W, strain srl3, hits give low values 0.999 | S. cerevisiae deletion strains, locus YLL001W, strain dnm1, hits give low values 1.02 | S. cerevisiae deletion strains, locus YLL026W, hits give low values 1 | S. cerevisiae deletion strains, locus YLL041C, strain sdh2, hits give low values 1.01 | S. cerevisiae deletion strains, locus YLR027C, strain aat2, hits give low values 1.01 | S. cerevisiae deletion strains, locus YLR039C, strain RIC1, hits give low values 0.971 | S. cerevisiae deletion strains, locus YLR058C, strain SHM2, hits give low values 1.01 | S. cerevisiae deletion strains, locus YLR102C, strain apc9, hits give low values 0.996 | S. cerevisiae deletion strains, locus YLR113W, strain HOG1, hits give low values 0.993 | S. cerevisiae deletion strains, locus YLR221C, strain rsa3, hits give low values 1.01 | S. cerevisiae deletion strains, locus YLR258W, strain gsy2, hits give low values 1.01 | S. cerevisiae deletion strains, locus YLR262C, strain YPT6 (second series), hits give low values 1.03 | S. cerevisiae deletion strains, locus YLR262C, strain YPT6, hits give low values 0.995 | S. cerevisiae deletion strains, locus YLR268W, strain sec22, hits give low values 0.981 | S. cerevisiae deletion strains, locus YLR320W, strain mms22, hits give low values 1.02 | S. cerevisiae deletion strains, locus YLR330W, strain CHS5, hits give low values 1.01 | S. cerevisiae deletion strains, locus YLR342W, strain FKS1 (second series), hits give low values 1.01 | S. cerevisiae deletion strains, locus YLR342W, strain FKS1, hits give low values 1.03 | S. cerevisiae deletion strains, locus YLR357W, strain rsc2, hits give low values 1.02 | S. cerevisiae deletion strains, locus YLR370C, strain arc18, hits give low values 1.01 | S. cerevisiae deletion strains, locus YLR371W, strain rom2, hits give low values 1 | S. cerevisiae deletion strains, locus YLR384C, strain iki3, hits give low values 1.01 | S. cerevisiae deletion strains, locus YLR418C, strain cdc73, hits give low values 0.992 | S. cerevisiae deletion strains, locus YML016C, strain PPZ1, hits give low values 1 | S. cerevisiae deletion strains, locus YML032C, strain rad52, hits give low values 0.992 | S. cerevisiae deletion strains, locus YML120C, strain ndi1, hits give low values 1.01 | S. cerevisiae deletion strains, locus YML124C, strain tub3, hits give low values 0.995 | S. cerevisiae deletion strains, locus YMR058W, strain fet3, hits give low values 0.995 | S. cerevisiae deletion strains, locus YMR078C, strain ctf18, hits give low values 1 | S. cerevisiae deletion strains, locus YMR125W, strain sto1, hits give low values 0.979 | S. cerevisiae deletion strains, locus YMR129W, hits give low values 0.99 | S. cerevisiae deletion strains, locus YMR205C, strain PFK2, hits give low values 1.02 | S. cerevisiae deletion strains, locus YMR223W, strain ubp8, hits give low values 0.995 | S. cerevisiae deletion strains, locus YMR231W, strain pep5, hits give low values 1.01 | S. cerevisiae deletion strains, locus YMR263W, strain SAP30, hits give low values 0.982 | S. cerevisiae deletion strains, locus YMR307W, strain GAS1, hits give low values 0.998 | S. cerevisiae deletion strains, locus YNL067W, strain RPL9B, hits give low values 1.01 | S. cerevisiae deletion strains, locus YNL071W, strain lat1, hits give low values 1 | S. cerevisiae deletion strains, locus YNL128W, strain TEP1, hits give low values 1.02 | S. cerevisiae deletion strains, locus YNL153C, strain GIM3, hits give low values 1.13 | S. cerevisiae deletion strains, locus YNL175C, strain NOP13, hits give low values 0.997 | S. cerevisiae deletion strains, locus YNL183C, strain NPR1, hits give low values 0.975 | S. cerevisiae deletion strains, locus YNL197C, strain WHI3, hits give low values 0.976 | S. cerevisiae deletion strains, locus YNL209W, strain ssb2, hits give low values 1.01 | S. cerevisiae deletion strains, locus YNL224C, strain SQS1, hits give low values 1 | S. cerevisiae deletion strains, locus YNL233W, strain BNI4, hits give low values 1 | S. cerevisiae deletion strains, locus YNL248C, strain rpa49, hits give low values 1.01 | S. cerevisiae deletion strains, locus YNL250W, strain rad50, hits give low values 0.998 | S. cerevisiae deletion strains, locus YNL271C, strain bni1, hits give low values 0.993 | S. cerevisiae deletion strains, locus YNL298W, strain CLA4, hits give low values 1.01 | S. cerevisiae deletion strains, locus YNL307C, strain MCK1, hits give low values 0.995 | S. cerevisiae deletion strains, locus YNL322C, strain KRE1 (second series), hits give low values 1.01 | S. cerevisiae deletion strains, locus YNL322C, strain KRE1, hits give low values 1 | S. cerevisiae deletion strains, locus YNR049C, strain mso1, hits give low values 1 | S. cerevisiae deletion strains, locus YNR052C, strain pop2, hits give low values 0.998 | S. cerevisiae deletion strains, locus YOL006C, strain TOP1, hits give low values 0.989 | S. cerevisiae deletion strains, locus YOL012C, strain htz1 0.947 | S. cerevisiae deletion strains, locus YOL147C, strain pex11, hits give low values 0.988 | S. cerevisiae deletion strains, locus YOR001W, strain rrp6, hits give low values 0.981 | S. cerevisiae deletion strains, locus YOR061W, strain CKA2, hits give low values 1 | S. cerevisiae deletion strains, locus YOR069W, strain VPS5, hits give low values 1.01 | S. cerevisiae deletion strains, locus YOR070C, strain gyp1, hits give low values 1.01 | S. cerevisiae deletion strains, locus YOR080W, strain dia2, hits give low values 1.01 | S. cerevisiae deletion strains, locus YOR083W, strain WHI5 (second series), hits give low values 1 | S. cerevisiae deletion strains, locus YOR083W, strain WHI5, hits give low values 1.02 | S. cerevisiae deletion strains, locus YOR106W, strain vam3, hits give low values 1.01 | S. cerevisiae deletion strains, locus YOR136W, strain idh2, hits give low values 1 | S. cerevisiae deletion strains, locus YOR144C, strain elg1, hits give low values 0.992 | S. cerevisiae deletion strains, locus YOR184W, strain ser1, hits give low values 1.01 | S. cerevisiae deletion strains, locus YOR231W, strain MKK1, hits give low values 1 | S. cerevisiae deletion strains, locus YOR265W, strain rbl2, hits give low values 1 | S. cerevisiae deletion strains, locus YOR270C, strain vph1, hits give low values 1.02 | S. cerevisiae deletion strains, locus YOR290C, strain snf2, hits give low values 1.01 | S. cerevisiae deletion strains, locus YOR316C, strain cot1, hits give low values 0.996 | S. cerevisiae deletion strains, locus YPL051W, strain arl3, hits give low values 1.01 | S. cerevisiae deletion strains, locus YPL055C, strain LGE1, hits give low values 1.01 | S. cerevisiae deletion strains, locus YPL078C, strain atp4, hits give low values 0.994 | S. cerevisiae deletion strains, locus YPL106C, strain sse1, hits give low values 1.01 | S. cerevisiae deletion strains, locus YPL240C, strain hsp82, hits give low values 0.992 | S. cerevisiae deletion strains, locus YPL241C, strain CIN2, hits give low values 1.01 | S. cerevisiae deletion strains, locus YPL256C, strain CLN2, hits give low values 1 | S. cerevisiae deletion strains, locus YPR119W, strain clb2, hits give low values 0.996 | S. cerevisiae deletion strains, locus YPR141C, strain kar3, hits give low values 0.989 | S. cerevisiae deletion strains, locus YPR163C, strain tif3, hits give low values 0.994 | S. cerevisiae deletion strains, locus YPR167C, strain met16, hits give low values 0.995 | S. cerevisiae deletion strains, strain wtn01, hits give low values 0.991 | S. cerevisiae strains, strain wild type, hits give low values 1.01
